The structures appear in SMILES notation. The panel holds about 83,000 compounds, 20% with a hit somewhere; the sample as a whole holds those more often.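 Note: values are percent growth. 100 is the growth of untreated cells, values between 100 and 0 indicate rising inhibition; between -100 and 0 indicates cell death.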 Unmarked numbers belong to inactive results. Active and inactive are the calls of the source. Rule for the calls: active = growth percent below 10; inactive = the rest.

From PubChem BioAssay (NCI) come the findings set out here.

Test systems include HCT-15 colon; HT29 colon; SNB-75 CNS; SNB-19 CNS; U251 CNS; PC-3 prostate; SK-MEL-5 melanoma; UACC-62 melanoma; LOX IMVI melanoma; SK-MEL-28 melanoma.
Experiment in all cases: NCI-60 one-dose screen, 48 h (100 = growth as untreated, 0 = no growth, -100 = all killed)
Holding throughout (settings): 10 µM

On to `COc1ccc(-c2nnc(SCC(=O)Nc3ccc(C(=O)/C=C/c4ccccc4)cc3)n2-c2ccccc2)cc1OC`, for which the growth in the test with HCT-15 colon is 86.5%; in the test with HT29 colon it was 60.3%; in the test on SNB-75 CNS, 84.2%; with SNB-19 CNS, 83.3%; with U251 CNS, 79.5%; in the test on PC-3 prostate, 69.5%. The growth in the test with SK-MEL-5 melanoma is 83.1%; in the test with UACC-62 melanoma it was 81.1%; in the test on LOX IMVI melanoma it was 32.5%; in the test on SK-MEL-28 melanoma, 89.3%.
For the molecule `OCC1OC(n2cnc3c(NCc4ccco4)ncnc32)C(O)C1O` (stereo not given), the growth is 6.12% (active) in the test with HCT-15 colon; 23.3% with HT29 colon; 14.7% with SNB-75 CNS; 28.5% in the test with SNB-19 CNS; 43.7% in the test on U251 CNS; 22% with PC-3 prostate. Besides, the growth was 23.7% with SK-MEL-5 melanoma, 32.5% in the test on UACC-62 melanoma, -63.7% (active) in the test on LOX IMVI melanoma and 68.1% in the test with SK-MEL-28 melanoma.
As for `COc1cc2cc(Oc3ccc(NC(=O)c4cc(C(F)(F)F)cc(C(F)(F)F)c4)cc3)c(C)nc2cc1OC`, the growth was 38.1% in the test with HCT-15 colon; 49.8% with HT29 colon; 62.1% in the test on SNB-75 CNS; 49.9% in the test on SNB-19 CNS; 13.3% with U251 CNS; 17.5% in the test with PC-3 prostate. Further, the growth with SK-MEL-5 melanoma is 16.6%; in the test with UACC-62 melanoma, 33.2%; in the test on LOX IMVI melanoma it was 66%; in the test on SK-MEL-28 melanoma, 84.9%.
On to `C=CCn1c(SCC(=O)Nc2ccc(C(=O)/C=C/c3ccc(Cl)cc3)cc2)nnc1-c1cc(-c2ccccc2)nc2ccccc12`, for which the growth in the test on HCT-15 colon is 8.31% (active); in the test on HT29 colon, 40.9%; in the test with SNB-75 CNS, 59.8%; in the test on SNB-19 CNS, 66.9%; with U251 CNS it was 48.1%; in the test on PC-3 prostate, 70.4%. Moreover, the growth in the test on SK-MEL-5 melanoma was 87.1%; in the test with UACC-62 melanoma, 59.9%; in the test on LOX IMVI melanoma it was -82.4% (active); in the test with SK-MEL-28 melanoma, 99.7%.
Take `CCOC(=O)c1cc(C(=O)c2cc(OC)c(OC)c(OC)c2)n2ccc(-c3cc[n+](CC(=O)c4cc(OC)c(OC)c(OC)c4)cc3)cc12`: the growth with HCT-15 colon was 83.3%; in the test with HT29 colon, -10.1% (active); in the test on SNB-75 CNS, 75.8%; in the test with SNB-19 CNS, 32.2%; in the test with U251 CNS, -73.6% (active); in the test on PC-3 prostate, 54.1%. Besides, the growth is 81.4% with SK-MEL-5 melanoma, 87.4% with UACC-62 melanoma, -43.9% (active) in the test on LOX IMVI melanoma and 98.3% in the test with SK-MEL-28 melanoma.
On to `COc1cc(C(=O)n2nc(-c3cc(OC)c(OC)c(OC)c3)nc2N)cc(OC)c1OC`, for which the growth with HCT-15 colon is 100%; with HT29 colon, 82.7%; with SNB-75 CNS, 81.9%; with SNB-19 CNS it was 102%; in the test with U251 CNS it was 97.3%; in the test on PC-3 prostate it was 95.7%. For the same molecule, the growth is 94.5% with SK-MEL-5 melanoma, 102% in the test on UACC-62 melanoma, 95.8% in the test on LOX IMVI melanoma and 97% with SK-MEL-28 melanoma.
Take `COc1cc(C2C(C#N)=C(N)Oc3cc(O)ccc32)cc(OC)c1OC` (stereo not given): the growth in the test on HCT-15 colon is 30.1%; in the test on HT29 colon, 2.42% (active); with SNB-75 CNS, 33.9%; with SNB-19 CNS it was 44.9%; in the test on U251 CNS, 11.1%; with PC-3 prostate, 21.5%. Also, the growth is 23% in the test with SK-MEL-5 melanoma, 38.4% in the test with UACC-62 melanoma, 45.7% in the test with LOX IMVI melanoma and 58% in the test with SK-MEL-28 melanoma.
As for `O=C(CCl)Nc1ccc(Cc2ccc(NC(=O)CCl)cc2)cc1`, the growth is -39.7% (active) in the test on HCT-15 colon; -39.1% (active) with HT29 colon; 61.1% with SNB-75 CNS; 26.3% in the test on SNB-19 CNS; -85.7% (active) with U251 CNS; 2.98% (active) with PC-3 prostate. In addition, the growth in the test on SK-MEL-5 melanoma is -88.5% (active); in the test with UACC-62 melanoma it was -9.18% (active); in the test on LOX IMVI melanoma, -84.6% (active); in the test on SK-MEL-28 melanoma it was 5.21% (active).
Consider `CC[C@@H](C(=O)[C@@H](C)[C@@H](O)[C@H](C)[C@@H]1O[C@@H]([C@@H](CC)C(=O)N(CC)CC)CC[C@@H]1C)C1O[C@]2(C=CC(=O)[C@]3(CC[C@@](C)([C@H]4CC[C@](O)(CC)[C@H](C)O4)O3)O2)[C@H](C)C[C@@H]1C` (stereo not given in full), for which the growth in the test on HCT-15 colon is 11%; in the test on HT29 colon it was 13.1%; in the test with SNB-75 CNS, 30.2%; with SNB-19 CNS, 23.4%; with U251 CNS it was 6.72% (active); in the test on PC-3 prostate, 7.83% (active). The growth in the test with SK-MEL-5 melanoma is -42.9% (active); with UACC-62 melanoma, 13%; with LOX IMVI melanoma it was 34.3%; in the test with SK-MEL-28 melanoma, 19.5%.
For the molecule `CC(=O)Nc1ccc2c(c1)C(=O)c1cccc(C(=O)O)c1-2`, the growth with HCT-15 colon is 107%; in the test on HT29 colon, 115%; with SNB-75 CNS, 91%; with SNB-19 CNS it was 101%; with U251 CNS it was 108%; in the test on PC-3 prostate, 99.5%. Further, the growth was 95.5% in the test with SK-MEL-5 melanoma, 109% with UACC-62 melanoma, 109% in the test with LOX IMVI melanoma and 97.9% in the test with SK-MEL-28 melanoma.
Turning to `COc1ccc2c(c1)C(=O)/C(=C/c1ncc([N+](=O)[O-])n1C)O2`, the growth in the test on HCT-15 colon is 6.82% (active); with HT29 colon, -20.5% (active); in the test on SNB-75 CNS, 69.5%; in the test on SNB-19 CNS, -16.6% (active); in the test with U251 CNS, -25.4% (active); with PC-3 prostate, 101%. In addition, the growth was -89% (active) in the test with SK-MEL-5 melanoma, -68.4% (active) in the test with UACC-62 melanoma, -68.1% (active) in the test on LOX IMVI melanoma and -22.4% (active) in the test on SK-MEL-28 melanoma.
As for `O=C(O)c1cc([N+](=O)[O-])ccc1Oc1ccccc1`, the growth is 95.4% with HCT-15 colon; 90.8% in the test with HT29 colon; 98.1% in the test with SNB-75 CNS; 98.4% with SNB-19 CNS; 95.9% with U251 CNS; 89.2% in the test on PC-3 prostate. The growth in the test on SK-MEL-5 melanoma is 84.6%; in the test on UACC-62 melanoma, 103%; in the test on LOX IMVI melanoma it was 93.1%; with SK-MEL-28 melanoma, 107%.
Turning to `COc1cc(/C=C2\CCCC3=C2NC(N)=NC3c2cc(OC)c(OC)c(OC)c2)cc(OC)c1OC` (stereo not given), the growth with HCT-15 colon was -4.55% (active); with HT29 colon, -35.4% (active); in the test with SNB-75 CNS, 45.7%; in the test with SNB-19 CNS, 61.6%; with U251 CNS, -85.2% (active); in the test on PC-3 prostate, 25.9%. Besides, the growth in the test with SK-MEL-5 melanoma is -96.5% (active); with UACC-62 melanoma, -41.1% (active); in the test on LOX IMVI melanoma, -46.7% (active); in the test with SK-MEL-28 melanoma, 24.9%.
